In PubChem BioAssay:
Active and inactive are the calls of the source. Unless noted, no rule for the calls is given here.

Experiments:
[1] = resazurin metabolic signal in HepG2 cells – cell-based, resazurin fluorescence, 24 h, PK04 Diversity Set, profiling panel (AID 1172); details: HepG2 viability, higher = more signal; also: test concentration not given here
[2] = budding yeast growth changes without added modifier – OD600, strain BY4716, 24 h, basal condition, primary screen (AID 1173); details: S. cerevisiae BY4716 growth, OD600, 24 h; higher = more signal, called active from +8 up or from −8 down
[3] = viability profiling in MM1S myeloma cells – cell-based, resazurin fluorescence, basal, 24 h, PK04 Diversity Set, profiling panel (AID 1174); details: higher = more signal, called active from +8 up or from −8 down;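 also: MM1S multiple myeloma cell line; test concentration not given here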
[4] = target: Dihydroorotate dehydrogenase (quinone), mitochondrial (Plasmodium falciparum (isolate 3D7)) (UniProt Q08210); test: inhibition of P. falciparum DHODH – biochemical, C-terminal His tag, absorbance 600 nm, primary screen (AID 1175); details: PfDHODH enzyme, DCIP absorbance 600 nm; higher = more signal, called active from +8 up or from −8 down;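 also: recombinant parasite enzyme with a five histidine tag at its C terminus; test concentration not given here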
[5] = inhibition of PAO1 biofilm formation – strain PAO1, LB-PBS medium, absorbance 600 nm, primary screen (AID 1176); also: test concentration not given here; details: P. aeruginosa PAO1 growth/biofilm, A600, 12 h; higher = more signal
[6] = growth modulation of vineyard yeast isolate – strain RM11-1a, OD600, basal, 24 h, primary screen (AID 1177);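 also: cultures grown under basal conditions with no added stressor; test concentration not given here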; details: S. cerevisiae RM11-1a growth, OD600, 24 h; higher = more signal, called active from +8 up or from −8 down
[7] = growth of efflux-deficient E. coli DRC39 – strain DRC39, OD650, 24 h, E. coli filamentation inducers, primary screen (AID 1178);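 also: growth measured as culture turbidity by optical density at 650 nm; test concentration not given here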; details: E. coli DRC39 acrAB, higher = more signal, called active from +8 up or from −8 down
[8] = growth of efflux-deficient E. coli DRC39 – strain DRC39, OD650, 48 h, E. coli filamentation inducers, primary screen (AID 1179);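 also: screen aims at cell division blockers that make cells filament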; details: E. coli DRC39 delta-acrAB growth, higher = more signal, called active from +8 up or from −8 down
[9] = viability profiling in RPMI8226 myeloma cells – cell-based, resazurin fluorescence, basal, 24 h, PK04 Diversity Set, profiling panel (AID 1180); details: higher = more signal;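 also: RPMI8826 multiple myeloma cell line at 5000 cells per well; test concentration not given here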
[10] = target: E3 ubiquitin-protein ligase XIAP (Homo sapiens) (UniProt P98170); test: small molecules binding XIAP protein – biophysical, small-molecule microarray, fluorescence 635 nm, primary screen (AID 1181); details: higher = more signal;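 also: score merges 667 nm emission and signal to noise over triplicate slides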
Sequence of E3 ubiquitin-protein ligase XIAP (Homo sapiens) (P98170 whole entry, looked up): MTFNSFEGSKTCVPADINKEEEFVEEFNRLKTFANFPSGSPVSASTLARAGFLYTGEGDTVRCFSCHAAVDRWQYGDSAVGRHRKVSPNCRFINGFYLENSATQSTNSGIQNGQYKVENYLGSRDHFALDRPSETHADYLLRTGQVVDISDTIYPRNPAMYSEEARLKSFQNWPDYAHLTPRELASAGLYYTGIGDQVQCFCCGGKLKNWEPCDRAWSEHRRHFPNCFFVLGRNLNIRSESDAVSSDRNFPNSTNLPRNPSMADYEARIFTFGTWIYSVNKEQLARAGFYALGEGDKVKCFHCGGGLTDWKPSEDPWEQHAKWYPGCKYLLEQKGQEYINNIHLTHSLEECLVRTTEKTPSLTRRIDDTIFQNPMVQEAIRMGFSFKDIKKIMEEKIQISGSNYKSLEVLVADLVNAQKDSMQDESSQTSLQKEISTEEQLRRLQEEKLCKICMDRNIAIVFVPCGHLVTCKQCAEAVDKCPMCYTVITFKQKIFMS

Sequence of Dihydroorotate dehydrogenase (quinone), mitochondrial (Plasmodium falciparum (isolate 3D7)) (Q08210 whole entry, looked up): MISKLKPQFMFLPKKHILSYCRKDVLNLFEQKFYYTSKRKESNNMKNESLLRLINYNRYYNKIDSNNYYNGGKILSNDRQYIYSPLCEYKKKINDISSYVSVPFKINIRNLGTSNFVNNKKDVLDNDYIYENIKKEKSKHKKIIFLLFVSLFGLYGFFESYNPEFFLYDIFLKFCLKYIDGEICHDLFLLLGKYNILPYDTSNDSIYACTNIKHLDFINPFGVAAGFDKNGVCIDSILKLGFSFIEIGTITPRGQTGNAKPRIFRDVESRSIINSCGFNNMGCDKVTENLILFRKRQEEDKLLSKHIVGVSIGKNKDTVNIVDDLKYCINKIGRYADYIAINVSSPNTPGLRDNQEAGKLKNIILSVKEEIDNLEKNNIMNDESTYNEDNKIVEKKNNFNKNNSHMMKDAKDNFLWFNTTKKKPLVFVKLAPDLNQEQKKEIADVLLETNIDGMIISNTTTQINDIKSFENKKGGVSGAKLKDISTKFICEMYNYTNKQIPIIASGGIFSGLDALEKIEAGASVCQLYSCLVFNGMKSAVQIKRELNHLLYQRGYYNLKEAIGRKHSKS

| SMILES | z-score [1] | z-score [2] | z-score [3] | composite z-score [4] | z-score [5] | z-score [6] | z-score [7] | z-score [8] | z-score [9] | composite z-score [10] |
| --- | --- | --- | --- | --- | --- | --- | --- | --- | --- | --- |
| O=C(CS)NCCCCCCNC(=O)[C@@H]1C[C@@H]2C(=O)N[C@@H](Cc3ccccc3)C(=O)N2[C@@H]1c1ccc(O)cc1 | -0.306 | 0.636 (inactive) | 0.0515 (inactive) | 0.224 (inactive) | -0.239 (inactive) | 0.809 (inactive) | -0.288 (inactive) | -0.889 (inactive) | -0.518 | 0.0518 |
| C=CCC(OC(C)=O)[C@@H]1[C@@H](N(Cc2cccc3ccccc23)C(=O)Cc2ccc(F)cc2)c2cc(OCCCO)ccc2N1C(=O)Cc1ccc2ccccc2c1 (stereo not given in full) | 0.549 | 0.595 (inactive) | 0.295 (inactive) | -0.373 (inactive) | 0.195 (inactive) | 0.0764 (inactive) | -0.283 (inactive) | 0.4 (inactive) | -1.29 | -0.0332 |
| O=C1O[C@@H](c2ccccc2)[C@@H](c2ccccc2)N2[C@@H](c3ccc(OCCO)cc3)[C@]3(C(=O)Nc4ccc(C#CCCO)cc43)[C@@H](C(=O)N3CCN(c4ncccn4)CC3)[C@H]12 | 1.26 | 1.35 (inactive) | 0.833 (inactive) | -1.58 (inactive) | 1.55 (inactive) | 2.04 (inactive) | 1.05 (inactive) | 0.17 (inactive) | 2.17 | 0.19 |
| COc1ccc([Si](C)(C)[C@@H]2[C@@H](CCO)O[C@]3(C(=O)N(Cc4ccccc4)c4ccccc43)[C@H]2C)cc1 | -1 | 0.212 (inactive) | -0.604 (inactive) | 0.825 (inactive) | 0.13 (inactive) | 0.347 (inactive) | 0.916 (inactive) | -0.326 (inactive) | -0.372 | -0.232 |
| COC(=O)[C@@]1(Cc2ccccc2CN=[N+]=[N-])N=C(c2ccc(OCCCO)cc2)O[C@H]1c1ccccc1N=[N+]=[N-] | -0.806 | 1.49 (inactive) | -3.44 (inactive) | 3.12 (inactive) | 1.69 (inactive) | 2.6 (inactive) | 0.365 (inactive) | -0.762 (inactive) | -3.59 | -0.0095 |
| CC(C)=C1C(=O)C(c2ccccc2)=C2CN3C(=O)N(CCc4ccccc4)C(=O)[C@]3(Cc3ccccc3)[C@H]21 | -1.18 | 0.66 (inactive) | -0.692 (inactive) | 0.223 (inactive) | 0.178 (inactive) | 0.071 (inactive) | -0.652 (inactive) | -0.295 (inactive) | -0.693 | -0.122 |
| O=C1O[C@H](c2ccccc2)[C@H](c2ccccc2)N2[C@H]1[C@@H](C(=O)Nc1nc3ccccc3s1)[C@]1(C(=O)Nc3ccc(C#CC4(O)CCCCCC4)cc31)[C@H]2c1ccc(O)cc1 | -0.629 | -0.945 (inactive) | -1.55 (inactive) | 0.0022 (inactive) | 1.44 (inactive) | -0.124 (inactive) | -0.492 (inactive) | -0.716 (inactive) | -1.36 | -0.0426 |
| Cc1ccc(S[C@]2(C(=O)NC(C)C)CC(=O)N(Cc3cc(C(F)(F)F)cc(C(F)(F)F)c3)[C@@H]2c2ccc(CO)cc2I)cc1 | 0.53 | -2.86 (inactive) | -2.27 (inactive) | 0.4 (inactive) | 0.447 (inactive) | -0.59 (inactive) | 0.498 (inactive) | 1.02 (inactive) | -2.55 | -0.209 |
| CCCC[C@@H]1C[C@H]1[C@@H](NC(=O)c1ccccc1)c1ccccc1C(F)(F)F | 0.826 | 0.66 (inactive) | -0.159 (inactive) | -0.454 (inactive) | 0.951 (inactive) | -0.114 (inactive) | -0.372 (inactive) | -0.464 (inactive) | 0.0311 | -0.261 |
| O=C(NCC(F)(F)F)[C@@H]1c2ccccc2C(=O)N(Cc2ccccc2Cl)[C@H]1c1ccc(CO)cc1 | 0.519 | -0.331 (inactive) | 0.403 (inactive) | -0.731 (inactive) | 0.277 (inactive) | -0.562 (inactive) | 0.113 (inactive) | 0.183 (inactive) | 0.641 | 0.282 |
| CCCC=C(CCC)[C@@H](NC(=O)c1ccc(C(F)(F)F)cc1)c1ccccc1 | -0.421 | 0.79 (inactive) | -0.507 (inactive) | -3.63 (inactive) | 4.02 (inactive) | 0.513 (inactive) | 0.0948 (inactive) | -0.221 (inactive) | -0.996 | -0.253 |
| COc1cc(Cc2cc3c(c(CCc4ccccc4)n2)[Si](C(C)C)(C(C)C)OC3)cc(OC)c1OC | 1.47 | -0.0438 (inactive) | 0.273 (inactive) | -0.606 (inactive) | 0.726 (inactive) | 0.404 (inactive) | -0.171 (inactive) | 0.365 (inactive) | 0.815 | 0.107 |
| COCCCNC(=O)[C@@]1(c2ccc([N+](=O)[O-])cc2)CC(=O)N(C2CCCCC2)[C@@H]1c1ccc(CO)cc1 | 0.172 | -0.27 (inactive) | 0.337 (inactive) | -0.0394 (inactive) | 0.814 (inactive) | -0.491 (inactive) | -0.131 (inactive) | -0.346 (inactive) | 0.946 | 0.147 |
| COc1ccc(C(O)C2C=CC3C(=O)N(C)C(=O)C3N2N2CCCCC2)cc1OCc1ccccc1 (stereo not given) | 1.06 | -1.21 (inactive) | 0.0046 (inactive) | 1.05 (inactive) | 0.779 (inactive) | 1.26 (inactive) | -0.738 (inactive) | -0.811 (inactive) | -2.38 | -0.0937 |
| COCCOC(=O)N1C(=O)[C@@]2(c3cc(C#CC4=CCCCC4)ccc31)[C@H](c1ccc(O)cc1)N1[C@H](c3ccccc3)[C@H](c3ccccc3)OC(=O)[C@H]1[C@@H]2C(=O)N1CCCCCCC1 | 0.32 | -0.615 (inactive) | 1.17 (inactive) | 0.104 (inactive) | 1.35 (inactive) | 0.19 (inactive) | 0.15 (inactive) | 1.29 (inactive) | 0.768 | -0.445 |
| COc1ccc([Si](C)(C)[C@@H]2[C@@H](CCO)O[C@]3(C(=O)N(Cc4ccc(NC(=O)[C@H](C)O)cc4)c4ccccc43)[C@H]2C)cc1 | -1.84 | -0.177 (inactive) | -6.71 (inactive) | -1.07 (inactive) | -0.717 (inactive) | 3.7 (inactive) | 1.26 (inactive) | 0.335 (inactive) | -5.69 | -0.0497 |
| O=C1O[C@H](c2ccccc2)[C@H](c2ccccc2)N2[C@H]1[C@@H](C(=O)NC[C@H](O)c1ccccc1)[C@]1(C(=O)Nc3ccc(C#CC4(O)CCCCCC4)cc31)[C@H]2c1ccc(OCCO)cc1 | -0.148 | 0.359 (inactive) | -0.15 (inactive) | -1.82 (inactive) | 1.9 (inactive) | 1.68 (inactive) | 1.66 (inactive) | 0.855 (inactive) | 0.931 | -0.168 |
| CCOC(=O)C1=CC[C@@H](c2ccc(-c3ccc(OCc4ccccc4)cc3)c(OC)c2)N(S(=O)(=O)c2ccc(C)cc2)[C@H]1c1ccccc1 | 0.899 | 0.0553 (inactive) | 0.25 (inactive) | 0.917 (inactive) | 0.325 (inactive) | -0.0764 (inactive) | 0.263 (inactive) | 1.3 (inactive) | 0.894 | -0.02 |
| Cc1ccc(N2C(=O)c3ccccc3[C@](C)(C(=O)NCC(C)C)[C@@H]2c2ccc(CO)cc2)nc1 | 0.1 | 0.726 (inactive) | -0.558 (inactive) | 1.08 (inactive) | 0.14 (inactive) | 1.42 (inactive) | 0.401 (inactive) | -0.247 (inactive) | -0.481 | -0.0095 |
| CCCC=C(CCC)[C@@H](NS(=O)(=O)c1ccc(C(F)(F)F)cc1)c1ccc(-c2ccccc2)cc1 | 2.18 | 1.05 (inactive) | 1.14 (inactive) | 0.472 (inactive) | -1.16 (inactive) | 1.41 (inactive) | 0.0852 (inactive) | -0.839 (inactive) | 0.719 | 0.0264 |
| CC(C)[C@H]1NC(=O)[C@@]23C(=O)N[C@@H](Cc4ccccc4)C2[C@H](C)[C@@]2(C)O[C@H]2C3/C=C/C/C=C\CNC(=O)[C@H](C)NC1=O (stereo not given in full) | -0.546 | 0.976 (inactive) | 0.323 (inactive) | -0.0591 (inactive) | 1.13 (inactive) | 1.01 (inactive) | -0.198 (inactive) | -0.301 (inactive) | 0.142 | -0.129 |
| COc1ccc([Si](C)(C)[C@@H]2[C@@H](CC(=O)N(CCO)Cc3ccccc3)O[C@]3(C(=O)N(Cc4cccc(N5CCC5=O)c4)c4ccccc43)[C@H]2C)cc1 | -1.51 | 0.328 (inactive) | -2.9 (inactive) | -0.645 (inactive) | 0.708 (inactive) | 1.32 (inactive) | 0.882 (inactive) | -0.0661 (inactive) | -2.08 | 0.154 |
| C[C@@H]1NC(=O)[C@H](Cc2ccccc2)NC(=O)[C@@]23C(=O)N[C@@H](Cc4ccccc4)C2[C@H](C)[C@@]2(C)O[C@H]2C3/C=C/C/C=C\CNC1=O (stereo not given in full) | -0.51 | -0.256 (inactive) | -0.0224 (inactive) | 0.398 (inactive) | 0.236 (inactive) | 0.657 (inactive) | -0.593 (inactive) | -0.514 (inactive) | -0.0497 | -0.119 |
| COc1ccc(NN2C(C(O)c3cc(OC)c(OC)c(OC)c3)C=CC3C(=O)N(C4CCCCC4)C(=O)C32)cc1 (stereo not given) | -0.665 | -0.376 (inactive) | -0.946 (inactive) | -0.41 (inactive) | 0.89 (inactive) | 0.389 (inactive) | -1.02 (inactive) | 0.187 (inactive) | -1.48 | 0.147 |
